# From PubChem
# GPR151 ag: activators of human GPR151 | 650,000 tested, 1% active | PathHunter beta-arrestin GPR151 cells, luminescence | activation, % at 11.2 µM | Q8TDV0; in the data active = activation above about 4.9%;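 also: 0% = median of compound wells and 100% = cells with positive control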
# TEAD-YAP inh: TEAD-YAP interaction inhibition; 640,000 tested, 1.4% active; AID 1259422; HEK-TIYL cells, TEAD-Gal4/YAP UAS-luciferase luminescence; inhibition, % at 9.12 µM; in the data active = inhibition above about 32%;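 also: 0% = median of test compound wells and 100% = reference inhibitor wells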
# MITF primary: blocks human microphthalmia-associated transcription factor. O75030. AID 1259374. inhibition, % at 2.6 µM. 650,000 tested, 0.91% active. AlphaScreen MITF homodimerization, bead proximity signal; in the data active = inhibition above about 50%;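 also: 0% = vehicle wells with protein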
# FBW7 activator: activators of human E3 ligase FBW7. AlphaScreen FBW7–phospho-cyclin E peptide binding, activator screen. normalized activity (activation), % at 26.1 µM. 650,000 tested, 0.13% active. AID 1259310; in the data active = normalized activity above about 1.9%;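 also: purified mutant Fbw7 with reduced substrate affinity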
# Target sequence (Q969H0 whole entry, looked up): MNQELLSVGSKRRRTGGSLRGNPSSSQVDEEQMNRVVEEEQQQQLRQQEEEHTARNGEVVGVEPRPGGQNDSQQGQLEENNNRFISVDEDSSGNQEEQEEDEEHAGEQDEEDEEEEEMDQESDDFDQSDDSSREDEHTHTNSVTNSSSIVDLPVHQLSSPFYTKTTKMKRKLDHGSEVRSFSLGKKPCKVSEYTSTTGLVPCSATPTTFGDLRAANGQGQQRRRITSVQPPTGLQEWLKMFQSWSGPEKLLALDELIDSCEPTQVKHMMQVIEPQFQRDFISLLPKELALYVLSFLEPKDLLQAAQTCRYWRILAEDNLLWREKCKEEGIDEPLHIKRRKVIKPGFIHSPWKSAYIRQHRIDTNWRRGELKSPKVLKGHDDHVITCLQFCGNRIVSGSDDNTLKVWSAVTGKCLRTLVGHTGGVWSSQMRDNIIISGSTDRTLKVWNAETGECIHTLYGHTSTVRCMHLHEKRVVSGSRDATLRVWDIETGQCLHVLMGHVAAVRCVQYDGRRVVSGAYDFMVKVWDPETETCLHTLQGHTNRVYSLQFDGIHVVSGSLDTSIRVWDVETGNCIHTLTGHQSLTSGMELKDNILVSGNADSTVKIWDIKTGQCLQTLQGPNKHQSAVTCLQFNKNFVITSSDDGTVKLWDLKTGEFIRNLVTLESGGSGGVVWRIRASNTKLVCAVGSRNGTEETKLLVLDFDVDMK
# GPR151 confirm: human GPR151 activation, confirmation screen. GPR151 PathHunter beta-arrestin cells, luminescence, 90 min; % of EA-reagent control over plate median. 6,700 tested, under 10 active. shares compounds with GPR151 ag. activation, % at 11.2 µM. AID 1508609;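 active = mean percent activation across replicates above the confirmation screen cutoff of 4.91%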
# GPR119 ag: activates human GPR119 in a GPR151 counter-screen; shares compounds with GPR151 ag; GPR119 PathHunter beta-arrestin cells, luminescence, 90 min; 0 = compound-well median, 100 = enzyme-acceptor control; activation, % at 11.2 µM; 6,700 tested, 0.3% active;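 active = mean percent activation in the counterscreen above 29.09%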;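 also: counterscreen on off-target GPR119 to flag nonselective hits from the GPR151 activator screen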
# Numbers without * were called inactive; · = no result shown; ! = not confirmed by another sample. This is a sample that favours compounds with a hit; in the whole collection about 3.4% have one here.
SMILES,GPR151 ag,TEAD-YAP inh,MITF primary,FBW7 activator,GPR151 confirm,GPR119 ag
CCCCN(CCCC)C(=O)CCN1C(=O)C2C3C=CC(C3)C2C1=O (stereo unspecified),0.1,5.1,-0.5,-0.3,·,·
COC(=O)c1ccccc1NC(=O)C(C)N(c1cc(C)cc(C)c1)S(C)(=O)=O (stereo unspecified),0.1,12.4,-4.4,0.2,·,·
CCC(NC(=O)Cn1nnnc1CN1CCC(C)CC1)c1ccc(F)cc1 (stereo unspecified),5.6*,1.3,0.6,0.0,0.2,-1.5
CC(C)(C)n1nc(Cc2cccc3ccccc23)c2c(N)ncnc21,1.2,·,-2.2,·,·,·
O=C(c1ccc(OCCN2CCCCC2)cc1)c1c(-c2ccc(O)cc2)sc2cc(O)ccc12,5.0*!,-11.9,-11.1,-0.2,-0.5,-10.4
O=[N+]([O-])c1ccc(/C=N/NC2=Nc3cccc4cccc2c34)cc1,6.3*,-26.7,3.6,-0.1,-0.1,2.9
CC(NS(=O)(=O)c1cc(Cl)ccc1Cl)C(=O)Nc1cccc([N+](=O)[O-])c1 (stereo unspecified),7.7*,5.5,0.3,-0.1,0.6,6.6
O=C(CN1CCCC1)Nc1ccc(N2CCCCC2)cc1,-1.7,-11.8,-11.9,-0.1,·,·
COc1ccc(OC)c(C2=NNC(=NCc3ccc4c(c3)OCO4)SC2)c1,5.6*,-5.4,-3.9,-0.1,1.4,10.1
O=C(NCc1ccccc1)c1ccc(OCc2ccccc2)cc1,-1.2,4.8,-5.5,0.1,·,·
Cc1nnc(SCC(=O)N2CCCC2)s1,-2.5,-1.9,1.9,0.0,·,·
Cc1ccc(NC(=O)CC2Sc3ccccc3NC2=O)c(C)c1 (stereo unspecified),-0.5,16.2,7.1,0.0,·,·
COc1ccc(S(=O)(=O)N2CCN(c3ccccc3F)CC2)cc1Cl,11.7*,1.8,-3.5,0.0,-0.8,-2.4
COc1ccnc(Cn2nc3c4c(C)c(C)sc4nc(C(C)C)n3c2=O)c1OC,-0.1,-7.3,-12.3,-0.2,·,·
O=C(NCCc1nnc2n1CCN(Cc1ccccc1-c1ccco1)CC2)C1CCCO1 (stereo unspecified),7.1*,1.4,12.8,-0.1,1.8,13.2
Cc1c(Cl)cccc1NC(=O)c1cc([N+](=O)[O-])ccc1N1CCN(C)CC1,6.2*,10.9,0.4,0.0,1.2,18.5
S=C(NCCc1ccccc1)NCC(c1cccnc1)N1CCOCC1 (stereo unspecified),9.3*,2.5,-3.8,-0.1,0.8,8.8
CC(C)NC(=O)c1ccc2c(=O)n(Cc3ccc(Cl)cc3)c(=S)[nH]c2c1,6.1*,-4.8,8.1,0.2,-0.3,1.7
CCOCCOC(=O)c1ccc(NC(=O)COc2ccc(OC)cc2)cc1,0.1,9.1,3.0,-0.6,·,·
COc1cccc(N2CCN(c3nncc(-c4ccccc4)n3)CC2=O)c1,-1.0,13.2,14.6,0.0,·,·
O=C(CN1CCC(N2CCCCC2)CC1)NC(c1ccccc1)c1ccccc1,0.2,-5.9,14.3,-0.1,·,·
CC1(C)Cc2cccc(OCC(O)CNCc3ccccc3)c2O1 (stereo unspecified),0.6,9.0,-9.8,-0.1,·,·
COC(=O)C1CCN(c2ccc([N+](=O)[O-])cc2[N+](=O)[O-])CC1,1.8,-3.0,12.4,0.7,·,·
CC1(C)CC(=O)N(CC(=O)N2CCCCC2)c2ccccc2S1,5.7*,-5.4,8.7,0.7,-0.5,-2.2
COc1ccc(S(=O)(=O)NC(C)C(N)=O)cc1 (stereo unspecified),6.0*,3.2,3.4,0.0,-0.5,2.2
SMILES,GPR151 ag,TEAD-YAP inh,MITF primary,FBW7 activator,GPR151 confirm,GPR119 ag
c1nc(NCC2CCCO2)c2c3c(sc2n1)CCC3 (stereo unspecified),7.6*,-0.9,-2.7,-0.3,0.0,5.9
CC(C)N(C(=O)Cn1c(SCC(=O)N2CCCCCC2)nc2ccccc21)C(C)C,1.2,11.6,-5.4,-0.1,·,·
O=C(Nc1ccc(Cl)cc1F)c1cnccn1,-2.5,-15.7,0.6,0.0,·,·
CCOC(=O)C(C)Sc1nnc(NC(=O)c2c(F)cccc2Cl)s1 (stereo unspecified),5.0*,1.7,0.5,-0.2,-0.1,4.0
CCN(CC)C(=O)COc1ccc2c(C)cc(=O)oc2c1C,-0.2,-11.0,18.1,0.1,·,·
O=C(Nc1ccc([N+](=O)[O-])cc1)C1CC1,7.5*,7.9,5.4,0.1,0.7,-7.0
N#C/C(=C\c1ccc(-c2ccccc2C(=O)O)o1)C(=O)Nc1ccccc1,8.2*,-29.5,-2.8,-0.2,-0.6,0.4
CCCCCCn1c(N2CC(C)CC(C)C2)nc2c1c(=O)[nH]c(=O)n2C (stereo unspecified),5.8*,-5.2,11.0,0.1,0.3,7.2
COCCNC(=O)Nc1nc(-c2ccc3c(c2)CCCC3)cs1,7.3*,-16.7,0.0,-0.2,0.1,-4.8
c1ccc(Oc2nc(NC3CC3)c3ncn(-c4ccsc4)c3n2)cc1,6.6*,87.6*,-8.6,-0.2,3.9,45.8*
O=C(Nc1cccnc1)c1cc([N+](=O)[O-])nn1Cc1ccccc1,1.0,11.7,15.1,0.2,·,·
COc1cccc2ccc(CN3CCN(Cc4ccsc4)C(CCO)C3)nc12 (stereo unspecified),-1.1,-14.3,-1.0,0.0,·,·
CN1CCN(c2ccc(-c3nc(NCCN4CCOCC4)c4ncn(-c5ccsc5)c4n3)cc2)CC1,2.1,9.5,-2.1,-0.1,·,·
O=C(CN1CCN(Cc2nc(-c3ccccc3)cs2)CC1)NCc1ccco1,0.3,-11.3,2.5,-0.2,·,·
Cc1ccn2cc(C(=O)NCc3cccs3)nc2c1,-0.8,-53.3,9.8,0.0,·,·
O=C(Nc1nnc(-c2ccco2)o1)c1nc2ccccc2s1,4.9*,-31.0,4.5,-0.1,0.5,-1.3
COC(=O)c1ccc(N2C(=O)c3ccc(NC(C)=O)cc3C2=O)cc1,11.1*,5.0,3.9,0.0,-1.3,-12.1
CC1CCc2cc(F)ccc2N1/C=C1/C(=O)NC(=O)N(Cc2ccco2)C1=O (stereo unspecified),0.5,-6.5,49.5,-0.4,·,·
CC(C)c1cc(CNC(=O)c2cc(COc3cccc4cnccc34)on2)on1,-0.1,15.4,11.6,0.2,·,·
Cc1cnc(Nc2nccc3ccccc23)nc1Nc1ccc(N2CCOCC2)cc1,6.0*,50.0*,3.4,-0.5,0.3,-2.7
CN(C)c1ccc(NC(=O)CCN2C(=O)C3C4C=CC(C4)C3C2=O)cc1 (stereo unspecified),5.2*,-14.6,-0.7,0.1,0.4,-14.2
COc1cc(N=c2oc3c(C)ncc(CO)c3cc2C(N)=O)cc(OC)c1,-1.6,1.0,16.9,0.1,·,·
COc1ccc(CCNS(=O)(=O)c2ccc(S(=O)(=O)N3CCOCC3)cc2)cc1,5.6*,4.7,5.5,0.1,1.1,2.1
Cc1ccc(NC(=O)CN(C)S(=O)(=O)c2ccc(Br)cc2)cc1Cl,9.5*,3.5,18.0,0.1,1.8,-3.0
